Experimental data: PubChem BioAssay AID1159580 (chemical genetic matrix, 2015)
Several values for one entry are separate records, joined by “and”; a condition that tells them apart may be missing. Equal values may be shown once. The whole screen tested about 5,500 compounds, of which about 2,000 (36%) were called active. Another 18% or so got no clear call; they are omitted. Rule as the data show it: active = normalized growth mostly below about 0.91 (no sharp cut-off); inconclusive = no clear call, values can overlap the other calls; inactive = mostly above about 0.92. Some of the results follow.

Assay: chemical genetic growth profiling, strain panel (AID 1159580);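 also: tested at 20 µM; growth read once vehicle control cultures reached saturation at 30 °C; 1 = growth at the plate median or of vehicle wells; lower values mean less growth of the strain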
Settings: S. cerevisiae deletion strains, growth OD

Measured: normalized growth

CC(=O)O[C@]1(C)CC[C@@]23CC1C(C)(C)[C@@H]2CC[C@H]3C
active: locus YOR184W, strain ser1, hits give low values 0.846
inactive: locus YAL013W, strain DEP1, hits give low values 1 | locus YAL021C, strain ccr4, hits give low values 0.985 | locus YAL026C, strain drs2, hits give low values 0.979 | locus YAL030W, strain snc1, hits give low values 0.98 | locus YBL061C, strain skt5, hits give low values 0.967 | locus YBR009C, strain hhf1, hits give low values 0.968 | locus YBR021W, strain FUR4, hits give low values 0.954 | locus YBR023C, strain chs3, hits give low values 0.961 | locus YBR171W, strain sec66, hits give low values 0.969 | locus YBR229C, strain ROT2, hits give low values 1 | locus YBR231C, strain swc5, hits give low values 0.998 | locus YBR279W, strain paf1, hits give low values 0.979 | locus YCL011C, strain gbp2, hits give low values 0.975 | locus YCL016C, strain dcc1, hits give low values 0.976 | locus YCL029C, strain bik1, hits give low values 1.03 | locus YCL061C, strain MRC1, hits give low values 0.985 | locus YCL069W, strain vba3, hits give low values 0.976 | locus YCR088W, strain abp1, hits give low values 0.978 | locus YDL005C, strain med2, hits give low values 0.967 | locus YDL035C, strain GPR1, hits give low values 0.964 | locus YDL040C, strain nat1, hits give low values 0.972 | locus YDL074C, strain BRE1, hits give low values 0.958 | locus YDL101C, strain DUN1, hits give low values 0.981 | locus YDL185W, strain tfp1, hits give low values 1.02 | locus YDL192W, strain arf1, hits give low values 0.971 | locus YDR001C, strain nth1, hits give low values 0.977 | locus YDR069C, strain doa4, hits give low values 0.974 | locus YDR101C, strain arx1, hits give low values 1.02 | locus YDR137W, strain rgp1, hits give low values 0.944 | locus YDR159W, strain sac3, hits give low values 0.986 | locus YDR162C, strain NBP2, hits give low values 0.905 | locus YDR195W, strain ref2 0.995 | locus YDR297W, strain sur2, hits give low values 0.96 | locus YDR318W, strain mcm21, hits give low values 0.972 | locus YDR334W, strain swr1, hits give low values 0.974 | locus YDR335W, strain msn5, hits give low values 0.975 | locus YDR388W, hits give low values 1.01 | locus YDR392W, strain spt3, hits give low values 0.964 | locus YDR502C, strain sam2, hits give low values 0.979 | locus YEL003W, strain gim4, hits give low values 0.977 | locus YEL037C, strain rad23, hits give low values 0.975 | locus YEL061C, strain CIN8 (second series), hits give low values 0.981 | locus YEL061C, strain CIN8, hits give low values 0.996 | locus YER015W, strain faa2, hits give low values 0.974 | locus YER016W, strain bim1, hits give low values 0.966 | locus YER110C, hits give low values 1.02 | locus YER111C, strain swi4, hits give low values 0.967 | locus YER155C, strain BEM2 (second series), hits give low values 0.974 | locus YER155C, strain BEM2, hits give low values 0.95 | locus YER167W, strain BCK2, hits give low values 0.982 | locus YFR010W, strain ubp6, hits give low values 0.994 | locus YGL078C, strain dbp3, hits give low values 1.01 | locus YGL086W, strain mad1, hits give low values 1.02 | locus YGL167C, strain pmr1, hits give low values 0.977 | locus YGL173C, strain kem1, hits give low values 0.975 | locus YGL227W, strain vid30, hits give low values 0.969 | locus YGL240W, strain doc1, hits give low values 1.01 | locus YGL248W, strain PDE1, hits give low values 0.934 | locus YGL253W, strain hxk2, hits give low values 0.981 | locus YGR078C, strain PAC10, hits give low values 0.946 | locus YGR135W, strain pre9, hits give low values 0.985 | locus YGR252W, strain gcn5, hits give low values 0.867 | locus YHR013C, strain ard1, hits give low values 0.959 | locus YHR027C, strain rpn1, hits give low values 0.986 | locus YHR030C, strain SLT2, hits give low values 0.964 and 0.917 | locus YHR079C, strain IRE1 (second series), hits give low values 1.01 | locus YHR079C, strain IRE1, hits give low values 0.951 | locus YHR094C, strain hxt1, hits give low values 1.01 | locus YHR129C, strain ARP1, hits give low values 0.978 | locus YHR142W, strain chs7, hits give low values 0.967 | locus YHR200W, strain rpn10, hits give low values 1 | locus YIL066C, strain RNR3, hits give low values 0.973 | locus YIL073C, strain SPO22, hits give low values 0.923 | locus YIL125W, strain kgd1, hits give low values 1.01 | locus YIR030C, strain dcg1, hits give low values 0.997 | locus YJL092W, strain hpr5, hits give low values 0.983 | locus YJL095W, strain BCK1 (second series), hits give low values 0.981 | locus YJL095W, strain BCK1, hits give low values 0.84 and 0.968 | locus YJL115W, strain asf1, hits give low values 0.975 | locus YJL129C, strain trk1, hits give low values 0.981 | locus YJL134W, strain LCB3, hits give low values 1.01 | locus YJL154C, strain vps35, hits give low values 0.962 | locus YJL164C, strain tpk1, hits give low values 0.978 | locus YJL166W, strain qcr8, hits give low values 0.978 | locus YJL168C, strain set2, hits give low values 1.01 | locus YJL187C, strain SWE1 (second series), hits give low values 0.97 | locus YJR043C, strain POL32, hits give low values 0.995 | locus YJR066W, strain TOR1, hits give low values 0.958 | locus YJR075W, strain HOC1, hits give low values 0.956 | locus YKL009W, strain mrt4, hits give low values 1.08 | locus YKL068W, hits give low values 0.998 | locus YKL085W, strain MDH1 (second series), hits give low values 1 | locus YKL085W, strain MDH1, hits give low values 1 | locus YKL160W, strain elf1, hits give low values 0.968 | locus YKL190W, strain CNB1, hits give low values 1 | locus YKR001C, strain vps1, hits give low values 0.98 | locus YKR026C, strain gcn3, hits give low values 0.974 | locus YKR091W, strain srl3, hits give low values 0.974 | locus YLL001W, strain dnm1, hits give low values 0.978 | locus YLL026W, hits give low values 0.971 | locus YLL041C, strain sdh2, hits give low values 0.973 | locus YLR027C, strain aat2, hits give low values 0.964 | locus YLR039C, strain RIC1, hits give low values 0.853 | locus YLR058C, strain SHM2, hits give low values 0.974 | locus YLR102C, strain apc9, hits give low values 1.01 | locus YLR113W, strain HOG1, hits give low values 0.911 | locus YLR221C, strain rsa3, hits give low values 0.977 | locus YLR258W, strain gsy2, hits give low values 0.957 | locus YLR262C, strain YPT6 (second series), hits give low values 0.987 | locus YLR262C, strain YPT6, hits give low values 0.848 | locus YLR268W, strain sec22, hits give low values 1.03 | locus YLR320W, strain mms22, hits give low values 0.981 | locus YLR330W, strain CHS5, hits give low values 1 | locus YLR342W, strain FKS1 (second series), hits give low values 1 | locus YLR342W, strain FKS1, hits give low values 0.995 | locus YLR357W, strain rsc2, hits give low values 0.989 | locus YLR370C, strain arc18, hits give low values 0.976 | locus YLR371W, strain rom2, hits give low values 1.01 | locus YLR384C, strain iki3, hits give low values 0.977 | locus YLR418C, strain cdc73, hits give low values 0.864 | locus YML016C, strain PPZ1, hits give low values 1 | locus YML032C, strain rad52, hits give low values 0.965 | locus YML120C, strain ndi1, hits give low values 0.976 | locus YML124C, strain tub3, hits give low values 0.999 | locus YMR058W, strain fet3, hits give low values 0.968 | locus YMR078C, strain ctf18, hits give low values 1.01 | locus YMR125W, strain sto1, hits give low values 0.966 | locus YMR129W, hits give low values 0.973 | locus YMR205C, strain PFK2, hits give low values 0.933 | locus YMR223W, strain ubp8, hits give low values 0.959 | locus YMR231W, strain pep5, hits give low values 0.976 | locus YMR263W, strain SAP30, hits give low values 0.983 | locus YMR307W, strain GAS1, hits give low values 0.74 | locus YNL067W, strain RPL9B, hits give low values 0.969 | locus YNL071W, strain lat1, hits give low values 0.982 | locus YNL183C, strain NPR1, hits give low values 0.961 | locus YNL209W, strain ssb2, hits give low values 0.983 | locus YNL233W, strain BNI4, hits give low values 0.933 | locus YNL248C, strain rpa49, hits give low values 0.978 | locus YNL250W, strain rad50, hits give low values 1.01 | locus YNL271C, strain bni1, hits give low values 1.01 | locus YNL298W, strain CLA4, hits give low values 1.03 | locus YNL307C, strain MCK1, hits give low values 1.01 | locus YNL322C, strain KRE1 (second series), hits give low values 0.952 | locus YNR049C, strain mso1, hits give low values 0.995 | locus YNR052C, strain pop2, hits give low values 0.986 | locus YOL012C, strain htz1 0.829 | locus YOL147C, strain pex11, hits give low values 1 | locus YOR001W, strain rrp6, hits give low values 0.996 | locus YOR061W, strain CKA2, hits give low values 1 | locus YOR069W, strain VPS5, hits give low values 1 | locus YOR070C, strain gyp1, hits give low values 0.993 | locus YOR080W, strain dia2, hits give low values 0.967 | locus YOR083W, strain WHI5, hits give low values 0.979 | locus YOR106W, strain vam3, hits give low values 0.979 | locus YOR136W, strain idh2, hits give low values 1.02 | locus YOR144C, strain elg1, hits give low values 1.01 | locus YOR231W, strain MKK1, hits give low values 0.958 | locus YOR265W, strain rbl2, hits give low values 0.999 | locus YOR270C, strain vph1, hits give low values 0.897 | locus YOR290C, strain snf2, hits give low values 0.947 | locus YOR316C, strain cot1, hits give low values 1 | locus YPL051W, strain arl3, hits give low values 0.976 | locus YPL055C, strain LGE1, hits give low values 0.937 | locus YPL078C, strain atp4, hits give low values 0.999 | locus YPL106C, strain sse1, hits give low values 0.969 | locus YPL240C, strain hsp82, hits give low values 0.982 | locus YPL256C, strain CLN2, hits give low values 0.991 | locus YPR119W, strain clb2, hits give low values 1.01 | locus YPR141C, strain kar3, hits give low values 1 | locus YPR163C, strain tif3, hits give low values 1.02 | locus YPR167C, strain met16, hits give low values 0.98 | strain wtn01, hits give low values 1.04
